For some of these results: Measured potencies and affinities stand elsewhere.
Assays:
Design in all cases: scale not given: direction of the effect not stated beside the values
[1] = target: Protein translocase subunit SecA (Escherichia coli (strain K12)) (UniProt P10408); experiment: Assay to Identify E. coli SecA ATPase Inhibitors; assay type: functional; settings: 30 µM
[2] = target: T1, Ubiquitin-activating enzyme e1, putative (Leishmania donovani (strain BPK282A1)) (UniProt E9BSI1); experiment: Leishmania donovani Ubiquitin Activating Enzyme (LdE1); assay type: functional; settings: 30 µM
T1 sequence (whole entry): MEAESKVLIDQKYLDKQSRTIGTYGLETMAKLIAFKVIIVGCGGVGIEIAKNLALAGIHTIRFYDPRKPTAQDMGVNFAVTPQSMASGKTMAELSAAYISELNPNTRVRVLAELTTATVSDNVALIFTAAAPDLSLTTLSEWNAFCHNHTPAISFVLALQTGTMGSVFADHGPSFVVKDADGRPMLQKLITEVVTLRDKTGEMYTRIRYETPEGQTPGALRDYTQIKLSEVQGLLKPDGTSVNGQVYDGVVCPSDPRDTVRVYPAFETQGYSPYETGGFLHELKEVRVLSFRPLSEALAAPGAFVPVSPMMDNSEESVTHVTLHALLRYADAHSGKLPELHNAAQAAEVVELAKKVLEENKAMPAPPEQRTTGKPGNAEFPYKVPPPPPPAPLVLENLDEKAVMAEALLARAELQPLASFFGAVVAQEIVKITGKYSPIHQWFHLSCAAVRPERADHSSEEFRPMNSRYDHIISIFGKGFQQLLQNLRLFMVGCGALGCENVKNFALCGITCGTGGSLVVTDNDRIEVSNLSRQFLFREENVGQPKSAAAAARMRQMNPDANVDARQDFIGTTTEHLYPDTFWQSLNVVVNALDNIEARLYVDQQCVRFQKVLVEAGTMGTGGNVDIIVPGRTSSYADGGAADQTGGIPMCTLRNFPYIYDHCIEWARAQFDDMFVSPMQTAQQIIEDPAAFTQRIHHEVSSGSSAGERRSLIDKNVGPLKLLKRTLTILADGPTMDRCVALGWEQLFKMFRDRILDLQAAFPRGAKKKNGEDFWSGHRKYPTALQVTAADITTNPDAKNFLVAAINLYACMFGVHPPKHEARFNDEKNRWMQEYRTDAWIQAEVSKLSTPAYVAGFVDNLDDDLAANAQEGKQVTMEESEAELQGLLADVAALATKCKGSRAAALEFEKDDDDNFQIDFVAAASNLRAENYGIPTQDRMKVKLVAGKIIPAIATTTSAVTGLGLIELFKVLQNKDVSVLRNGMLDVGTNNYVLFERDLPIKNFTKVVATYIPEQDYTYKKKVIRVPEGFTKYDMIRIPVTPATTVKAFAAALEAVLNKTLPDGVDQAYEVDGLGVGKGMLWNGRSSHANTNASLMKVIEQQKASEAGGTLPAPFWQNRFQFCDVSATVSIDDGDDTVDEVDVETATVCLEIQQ

[3] = target: AMP-activated protein kinase, AMPK (Homo sapiens) (UniProt P54646+O43741+P54619+Q9UGJ0+Q9Y478+Q13131+Q9UGI9); experiment: AMP-dependent Kinase enzyme assay. An in vitro enzyme assay that detects ADP turnover that is directly proportional to AMPK activity. This uses naive AMPK that is activated during the assay with MK-8722; assay type: functional; settings: 30 µM
[4] = target: Sialic acid-binding Ig-like lectin 9 (Homo sapiens) (UniProt Q9Y336); experiment: Hs-Siglec9 ALPHAscreen SOP 20170721; settings: 10 µM
[5] = tested on: Trypanosoma cruzi; experiment: Trypanosoma cruzi phosphomannomutase and mannose-1-phosphate guanylyltransferase assay; assay type: functional; settings: 10 µM
[6] = target: T2, Arginase-2, mitochondrial (Homo sapiens) (UniProt P78540); experiment: in vitro enzyme assay to detect the production of urea directly proportional to the activity of Arginase II; assay type: functional; settings: 33.3 µM; further: in the data most compounds retested in dose-response had high values
T2 sequence (whole entry): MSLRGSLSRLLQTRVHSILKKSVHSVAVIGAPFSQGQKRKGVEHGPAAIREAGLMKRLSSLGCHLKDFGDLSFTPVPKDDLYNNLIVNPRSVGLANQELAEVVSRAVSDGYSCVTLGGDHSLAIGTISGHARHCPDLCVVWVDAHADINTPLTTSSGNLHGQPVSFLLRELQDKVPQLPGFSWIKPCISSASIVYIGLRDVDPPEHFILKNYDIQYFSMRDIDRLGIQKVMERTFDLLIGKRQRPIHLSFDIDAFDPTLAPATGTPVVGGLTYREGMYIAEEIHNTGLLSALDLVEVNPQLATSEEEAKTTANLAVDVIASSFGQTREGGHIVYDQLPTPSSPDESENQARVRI

[7] = target: T3, Proteasome subunit beta (Trypanosoma cruzi) (UniProt O96673); experiment: Trypanosoma cruzi proteasome chymotrypsin-like activity (TcProtChymo) assay.; further: in the data most compounds retested in dose-response had high values; assay type: functional; settings: 9.37 µM
T3 sequence (whole entry): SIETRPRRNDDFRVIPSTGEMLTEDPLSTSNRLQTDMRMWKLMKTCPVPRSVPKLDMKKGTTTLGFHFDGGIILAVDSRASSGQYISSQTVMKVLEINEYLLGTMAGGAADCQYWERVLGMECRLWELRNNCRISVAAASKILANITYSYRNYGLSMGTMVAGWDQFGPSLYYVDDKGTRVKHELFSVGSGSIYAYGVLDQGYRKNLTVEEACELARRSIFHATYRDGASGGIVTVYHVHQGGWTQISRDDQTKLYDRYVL

[8] = species on record: Homo sapiens; experiment: To identify inhibition of the IFN signalling (Jak-Stat) pathway via expression of an eGFP reporter gene under the control of an IFN-stimulated response element (ISRE) containing MxA promoter.; assay type: functional; settings: 30 µM
[9] = target: T4, Tyrosyl-tRNA synthetase, putative (Trypanosoma cruzi (strain CL Brener)) (UniProt Q4DSP6); experiment: Trypanosoma cruzi tyrosyl tRNA synthetase (TcYRS) _High Tyrosine SOP; assay type: functional; settings: 30 µM; further: in the data most compounds retested in dose-response had high values
T4 sequence (whole entry): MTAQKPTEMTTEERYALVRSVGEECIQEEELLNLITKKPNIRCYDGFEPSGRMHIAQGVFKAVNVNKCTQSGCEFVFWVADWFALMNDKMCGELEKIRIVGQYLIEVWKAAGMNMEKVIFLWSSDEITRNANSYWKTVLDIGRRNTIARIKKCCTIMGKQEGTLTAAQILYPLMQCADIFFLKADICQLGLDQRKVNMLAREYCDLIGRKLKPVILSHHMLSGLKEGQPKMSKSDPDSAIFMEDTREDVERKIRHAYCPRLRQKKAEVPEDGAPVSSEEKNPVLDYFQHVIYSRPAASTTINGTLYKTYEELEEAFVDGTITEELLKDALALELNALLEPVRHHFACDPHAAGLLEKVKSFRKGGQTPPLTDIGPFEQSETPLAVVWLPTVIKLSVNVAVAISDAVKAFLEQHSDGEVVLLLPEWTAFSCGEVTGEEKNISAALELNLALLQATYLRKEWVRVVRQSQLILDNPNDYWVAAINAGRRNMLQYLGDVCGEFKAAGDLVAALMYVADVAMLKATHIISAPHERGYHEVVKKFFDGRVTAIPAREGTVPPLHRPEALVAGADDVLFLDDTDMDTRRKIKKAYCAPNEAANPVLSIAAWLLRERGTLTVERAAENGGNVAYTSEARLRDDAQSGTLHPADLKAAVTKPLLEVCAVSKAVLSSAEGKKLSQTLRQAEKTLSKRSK

[10] = target: T4, Tyrosyl-tRNA synthetase, putative (Trypanosoma cruzi (strain CL Brener)); experiment: Trypanosoma cruzi tyrosyl tRNA synthetase (TcYRS) SOP; assay type: functional; settings: 30 µM
[11] = target: Chromo domain-containing protein 1 (Saccharomyces cerevisiae (strain ATCC 204508 / S288c) (Baker's yeast)) (UniProt P32657); experiment: ScCHD-1 Enzyme Inhibition Assay; assay type: functional; settings: 30 µM; further: in the data most compounds retested in dose-response had high values
Chain of Chromo domain-containing protein 1 (Saccharomyces cerevisiae (strain ATCC 204508 / S288c) (Baker's yeast)) (P32657 whole entry, the tested form may be a part): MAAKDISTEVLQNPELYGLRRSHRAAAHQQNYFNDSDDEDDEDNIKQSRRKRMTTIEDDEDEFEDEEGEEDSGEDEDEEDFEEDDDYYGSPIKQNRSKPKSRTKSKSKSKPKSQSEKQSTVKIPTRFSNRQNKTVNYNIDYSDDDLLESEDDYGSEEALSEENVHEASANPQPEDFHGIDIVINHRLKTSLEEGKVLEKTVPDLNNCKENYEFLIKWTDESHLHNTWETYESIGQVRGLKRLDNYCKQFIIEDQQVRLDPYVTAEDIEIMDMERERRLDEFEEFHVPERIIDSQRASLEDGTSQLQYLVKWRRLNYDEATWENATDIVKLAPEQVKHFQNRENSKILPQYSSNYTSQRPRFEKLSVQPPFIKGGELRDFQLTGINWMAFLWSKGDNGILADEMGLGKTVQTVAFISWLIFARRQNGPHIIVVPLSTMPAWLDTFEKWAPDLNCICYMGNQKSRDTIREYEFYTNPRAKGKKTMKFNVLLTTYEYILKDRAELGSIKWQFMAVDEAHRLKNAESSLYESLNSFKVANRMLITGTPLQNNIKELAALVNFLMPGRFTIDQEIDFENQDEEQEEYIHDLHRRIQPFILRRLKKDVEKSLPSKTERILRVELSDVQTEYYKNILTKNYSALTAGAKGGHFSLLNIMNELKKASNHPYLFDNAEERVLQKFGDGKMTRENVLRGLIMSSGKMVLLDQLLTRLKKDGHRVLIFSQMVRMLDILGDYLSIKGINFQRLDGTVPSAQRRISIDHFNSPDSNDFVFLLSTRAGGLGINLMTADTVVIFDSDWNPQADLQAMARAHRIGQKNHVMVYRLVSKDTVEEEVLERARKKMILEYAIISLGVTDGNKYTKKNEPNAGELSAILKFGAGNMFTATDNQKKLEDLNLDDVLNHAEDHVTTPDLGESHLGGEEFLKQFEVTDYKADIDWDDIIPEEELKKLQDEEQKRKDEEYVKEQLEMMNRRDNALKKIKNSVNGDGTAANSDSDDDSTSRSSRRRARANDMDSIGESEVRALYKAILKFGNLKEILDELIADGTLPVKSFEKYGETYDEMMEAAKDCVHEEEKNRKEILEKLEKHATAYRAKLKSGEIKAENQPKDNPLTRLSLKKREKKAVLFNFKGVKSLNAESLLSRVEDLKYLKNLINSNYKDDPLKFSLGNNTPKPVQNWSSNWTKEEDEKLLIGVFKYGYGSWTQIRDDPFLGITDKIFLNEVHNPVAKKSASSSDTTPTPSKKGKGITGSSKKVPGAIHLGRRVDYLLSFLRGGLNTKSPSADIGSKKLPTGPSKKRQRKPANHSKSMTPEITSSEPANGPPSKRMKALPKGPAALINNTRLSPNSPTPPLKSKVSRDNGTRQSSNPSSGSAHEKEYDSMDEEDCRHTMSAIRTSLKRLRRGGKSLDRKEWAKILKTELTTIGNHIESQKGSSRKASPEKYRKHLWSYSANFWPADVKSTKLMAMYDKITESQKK

Chain of Sialic acid-binding Ig-like lectin 9 (Homo sapiens) (Q9Y336 whole entry): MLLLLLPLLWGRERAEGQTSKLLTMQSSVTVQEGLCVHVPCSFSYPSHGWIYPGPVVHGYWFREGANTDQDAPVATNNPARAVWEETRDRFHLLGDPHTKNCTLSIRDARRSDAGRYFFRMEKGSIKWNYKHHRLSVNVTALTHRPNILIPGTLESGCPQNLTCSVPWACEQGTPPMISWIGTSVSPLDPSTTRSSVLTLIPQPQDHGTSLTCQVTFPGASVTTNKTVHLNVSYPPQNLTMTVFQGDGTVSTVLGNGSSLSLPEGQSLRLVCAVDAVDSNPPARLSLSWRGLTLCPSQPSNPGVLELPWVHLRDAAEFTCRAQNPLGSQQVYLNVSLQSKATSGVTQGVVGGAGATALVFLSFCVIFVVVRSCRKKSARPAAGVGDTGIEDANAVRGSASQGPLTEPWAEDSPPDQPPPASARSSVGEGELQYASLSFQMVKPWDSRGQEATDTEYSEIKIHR
Chain of Protein translocase subunit SecA (Escherichia coli (strain K12)) (P10408 whole entry): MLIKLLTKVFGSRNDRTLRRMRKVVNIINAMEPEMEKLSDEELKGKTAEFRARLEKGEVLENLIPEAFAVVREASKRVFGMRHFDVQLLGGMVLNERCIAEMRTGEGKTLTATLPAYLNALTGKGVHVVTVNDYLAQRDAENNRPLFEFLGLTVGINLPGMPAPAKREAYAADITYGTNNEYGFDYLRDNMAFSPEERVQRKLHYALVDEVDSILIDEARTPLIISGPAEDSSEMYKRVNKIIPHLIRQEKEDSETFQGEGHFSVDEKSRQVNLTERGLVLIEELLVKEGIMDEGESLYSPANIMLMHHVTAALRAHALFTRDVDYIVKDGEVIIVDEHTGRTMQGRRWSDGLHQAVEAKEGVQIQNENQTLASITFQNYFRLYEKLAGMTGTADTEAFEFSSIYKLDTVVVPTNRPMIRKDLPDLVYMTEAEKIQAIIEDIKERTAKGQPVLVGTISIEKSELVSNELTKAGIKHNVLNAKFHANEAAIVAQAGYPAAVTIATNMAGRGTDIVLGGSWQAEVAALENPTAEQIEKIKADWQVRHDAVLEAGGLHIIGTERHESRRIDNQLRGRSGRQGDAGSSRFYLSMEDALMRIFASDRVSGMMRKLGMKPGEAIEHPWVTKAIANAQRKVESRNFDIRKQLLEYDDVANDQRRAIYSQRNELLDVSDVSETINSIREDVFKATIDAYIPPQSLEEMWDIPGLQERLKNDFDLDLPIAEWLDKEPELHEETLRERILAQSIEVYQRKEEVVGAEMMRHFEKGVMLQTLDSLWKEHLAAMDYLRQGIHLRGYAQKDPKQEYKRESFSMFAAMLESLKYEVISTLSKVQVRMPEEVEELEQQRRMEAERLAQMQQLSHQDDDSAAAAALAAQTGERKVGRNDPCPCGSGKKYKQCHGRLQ

| Compound | Percent Effect [1] [%] | Percent Effect [2] [%] | Percent Effect [3] [%] | Percent Effect [4] [%] | Percent Effect [5] [%] | Percent Effect [6] [%] | Percent Effect [7] [%] | Percent Effect [8] [%] | Percent Effect [9] [%] | Percent Effect [10] [%] | Percent Effect [11] [%] |
| --- | --- | --- | --- | --- | --- | --- | --- | --- | --- | --- | --- |
| Fc1cccc(N2CCCC3(CN(Cc4ccncc4)CCO3)C2)c1 (stereo not drawn) | -2.7 | 5.33 | 13.4 | 2.73 | -6.5 | 6.29 | 8.02 | 29.6 | 6.38 | 11.5 | -3.18 |
| CN(Cc1ccccc1)C1(C(=O)O)Cc2ccccc2C1 | -3.87 | 2.67 | -2.42 | 1.78 | -3.6 | 3.12 | 12.9 | 5.79 | 2.73 | 8.64 | -5.27 |
| CS(=O)(=O)N[C@@H]1CCO[C@]2(CCN(C(=O)C3=CCCC3)C2)C1 | -2.88 | 13.5 | 3.79 | -4.46 | -2.25 | 14.3 | 23.2 | -15.3 | 5.41 | 12.8 | -3.57 |
| COc1ccc(C2CCCN2C(=O)c2cc3c([nH]c2=O)CCC3)cc1 (stereo not drawn) | -6.57 | 5.41 | 2.86 | -3.27 | -2.73 | 4.58 | 17.5 | -1.92 | 11.9 | 8.54 | -6.14 |
| COc1cccc(C(=O)N2CCc3ncnc(C)c3CC2)c1 | -2.5 | 2.74 | -0.34 | 2.4 | -5.16 | 0.399 | 10.4 | 2.5 | 6.25 | 11.1 | -8.63 |
| O=C1CC(c2ccccc2F)c2c(n3ccsc3nc2=O)N1 (stereo not drawn) | -2.59 | 9.33 | 1.41 | 7.25 | 2.95 | -5.46 | 7.76 | 2.76 | 4.23 | 12.8 | -9.93 |
| O=C(c1n[nH]c2ccccc12)N1CCCC1c1noc(C2CC2)n1 (stereo not drawn) | -4.36 | 7.59 | -0.141 | 0.249 | 8.4 | 5.32 | 1.39 | -4.43 | 4.43 | 13.9 | -5.81 |
| Cc1nc(CN2CCC(C(=O)O)(n3ccc(-c4ccco4)n3)CC2)co1 | -6.11 | 8.22 | -0.438 | 4.25 | 0 | -0.399 | 12.9 | 23.4 | 1.04 | 3.7 | -0.0478 |

— ChEMBL document CHEMBL3988442, “University of Dundee, Small-Polar-MMV Screening Library” (2021)
